Data from PubChem BioAssay (Tox21).
Records with an inconclusive call do not appear. The source made the active and inactive calls. Unless noted, the call rests on the fitted dose curve; in most records, active means well fitted curve in the direction sought with a large enough effect in the repeat runs; inconclusive means weak or mixed curves; inactive means no such curve, though single readings can be large; an effect the other way counts as inactive or inconclusive. Where a SMILES comes first, the peptide text is derived from it. [ ]: non-standard residue; d: D form. pGlu = O=C1CC[C@@H](C(=O)O)N1

Columns and labels:
[1] = qHTS assay to identify small molecule antagonists of the estrogen receptor alpha (ER-alpha) signaling pathway using the BG1 cell line in the presence of 0.1 nM 17-beta-estradiol - cell viability counter screen (AID 1259241); further: nearly all actives have a fitted effect of over 40% in size
Outline: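 In this screen, hormone-deprived VM7Luc4E2 cells were seeded at 4,000 per well, dosed with compound and 0.1 nM estradiol final, and incubated 22 hr at 37C and 5% CO2; fluorogenic live-cell protease signal reported viability.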

[2] = qHTS assay to identify small molecule antagonists of the androgen receptor (AR) signaling pathway using the MDA cell line in the presence of 0.5 nM R1881 - cell viability counter screen (AID 1259242); further: nearly all actives have a fitted effect of over 45% in size
Outline: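 Counter screen for cytotoxicity run in the same wells as the AR antagonist reporter screen: MDA-kb2 cells were treated 16 hr with test compounds and 0.5 nM R1881, then live-cell protease activity was measured by fluorescence.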

[3] = target: Estrogen receptor (Homo sapiens) (UniProt P03372); test: qHTS assay to identify small molecule antagonists of the estrogen receptor alpha (ER-alpha) signaling pathway using the BG1 cell line in the presence of 0.1 nM 17-beta-estradiol (AID 1259244); further: nearly all actives have a fitted effect of over 50% in size
Outline: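 Cells: VM7Luc4E2, endogenous ER-alpha, 4x ERE-luc stable. Pre-culture 5 d, phenol red-free, charcoal-stripped FBS. Plated 24 h, compound + E2 0.1 nM final, 22 h 37C/5% CO2. Readout ONE-Glo luminescence.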

[4] = qHTS assay to identify small molecule HDAC inhibitors (AID 1259364); further: top concentration of the series differs between compounds; nearly all actives have a fitted effect of over 45% in size
Outline: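 Luminescence from a cell-permeant luminogenic class I/II HDAC substrate reports endogenous deacetylase activity in intact HCT-116 cells treated with compounds for 2 h.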

[5] = qHTS assay to identify small molecule HDAC inhibitors - cell viability counter screen (AID 1259365); further: series mostly up to about 92 µM; nearly all actives have a fitted effect of over 50% in size
Outline: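 Measured quantity is CellTiter-Glo luminescence from wild-type HCT-116 cells after compound incubation of 2hr at 37C, 5% CO2; reagent developed 30min at room temperature.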

[6] = qHTS assay to identify small molecule agonists of the sonic hedgehog signaling (Shh) pathway - cell viability counter screen (AID 1259366); further: nearly all actives have a fitted effect of over 50% in size
Outline: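 In quantitative high-throughput format, 3T3 Gli1-Luc cells were exposed to compounds for 24hr and multiplexed for viability using CellTiter-Fluor, incubated 1hr at 37C before the fluorescence read.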

[7] = qHTS assay to identify small molecule antagonists of the sonic hedgehog signaling (Shh) pathway - cell viability counter screen (AID 1259367); further: nearly all actives have a fitted effect of over 55% in size
Outline: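 After a 4 hr settling period, 3T3 Gli1-Luc cells were treated with DMSO-dissolved chemicals and conditioned medium, kept 24 hr at 37C in 5% CO2, and assayed for viability by CellTiter-Fluor fluorescence following 1 hr reagent incubation.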

[8] = qHTS assay to identify small molecule agonists of the sonic hedgehog signaling (Shh) pathway (AID 1259368; calls by dose curve;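 further: NIH/3T3-derived 3T3Gli1-Luc cells carrying a stable Gli1-driven firefly luciferase reporter; series mostly up to about 92 µM; nearly all actives have a fitted effect of over 15% in size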)
Outline: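 3T3Gli1-Luc (NIH/3T3 clone, stable Gli1-Luc); 4 hr pre-incubation, then cpd in DMSO 24 hr, 37 C/5% CO2; luciferase reagent 30 min RT; luminescence.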

[9] = qHTS assay to identify small molecule phospholipidosis (PLD) inducers (AID 1259344; active means well fitted curve in the direction sought with a large enough effect; an effect the other way counts as inactive or inconclusive)
Outline: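 HepG2 cells grown on collagen I take up LipidTOX Red while exposed to compound for 24 h; after fixation they are imaged at 20x and pit metrics are extracted.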

Measured: Potency

Chain of Estrogen receptor (Homo sapiens) (P03372 whole entry, looked up): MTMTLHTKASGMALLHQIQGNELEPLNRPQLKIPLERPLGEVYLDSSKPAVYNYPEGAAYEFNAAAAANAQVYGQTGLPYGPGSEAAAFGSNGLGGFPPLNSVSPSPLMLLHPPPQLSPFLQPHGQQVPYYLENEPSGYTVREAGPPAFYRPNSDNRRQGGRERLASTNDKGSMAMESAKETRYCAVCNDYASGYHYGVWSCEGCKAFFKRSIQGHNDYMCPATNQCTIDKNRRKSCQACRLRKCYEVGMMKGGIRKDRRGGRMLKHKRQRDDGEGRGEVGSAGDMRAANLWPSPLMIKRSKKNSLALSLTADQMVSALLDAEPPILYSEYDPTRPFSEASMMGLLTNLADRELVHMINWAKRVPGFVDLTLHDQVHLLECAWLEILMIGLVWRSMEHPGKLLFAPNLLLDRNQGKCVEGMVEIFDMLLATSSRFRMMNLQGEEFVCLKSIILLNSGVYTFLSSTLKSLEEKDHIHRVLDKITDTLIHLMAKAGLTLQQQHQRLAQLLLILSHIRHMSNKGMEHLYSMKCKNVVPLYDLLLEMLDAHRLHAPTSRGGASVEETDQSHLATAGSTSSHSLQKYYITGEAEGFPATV

CCCC(=O)O[C@]1(C(=O)CC)CC[C@H]2[C@@H]3CCC4=CC(=O)CC[C@]4(C)[C@H]3[C@@H](O)C[C@@]21C
not listed: [9]
inactive: all other assays above

C=CCCC(=O)O
not listed: [9]
inactive: all other assays above

CCOC(=O)CCC(=O)OCC
not listed: [9]
inactive: all other assays above

CC/C=C\CCOC(C)OCC (centres undefined)
not listed: [9]
inactive: all other assays above

CN(C)CCN(C)CCN(C)C
not listed: [9]
inactive: all other assays above

CCNS(=O)(=O)c1ccc(C)cc1
not listed: [9]
inactive: all other assays above

CC(C)(C)C(=O)c1ccccc1
not listed: [9]
inactive: all other assays above

CCCCc1ccc2c(n1)[C@@H](c1ccc(OC)cc1C[C@H](C)C(=O)O)[C@H](C(=O)O)[C@H]2c1ccc2c(c1)OCO2
not listed: [9]
inactive: all other assays above

[K+]
not listed: [9]
inactive: all other assays above

CN(C)CCCN(C)CCCN(C)C
not listed: [9]
inactive: all other assays above

CN1C(C)(C)CC(O)CC1(C)C
not listed: [9]
inactive: all other assays above

Nc1ccn([C@@H]2O[C@H](CO)[C@@H](O)[C@@H]2O)c(=O)n1
not listed: [9]
inactive: all other assays above

CCNC(=O)[C@@H]1CCCN1C(=O)[C@H](CCCN=C(N)N)NC(=O)[C@H](CC(C)C)NC(=O)CNC(=O)[C@H](Cc1ccc(O)cc1)NC(=O)[C@H](CO)NC(=O)[C@H](Cc1c[nH]c2ccccc12)NC(=O)[C@H](Cc1cnc[nH]1)NC(=O)[C@@H]1CCC(=O)N1 ([pGlu]HWSYGLRP-NHEt)
not listed: [9]
inactive: all other assays above

CC(CC=O)CC(C)(C)C (centres undefined)
not listed: [5] | [9]
inactive: all other assays above

C1CCC2(CCCCO2)OC1
not listed: [9]
inactive: all other assays above

CCCC(C)C(=O)OCC (centres undefined)
not listed: [5] | [9]
inactive: all other assays above

CCCO[Si](OCCC)(OCCC)OCCC
not listed: [5] | [9]
inactive: all other assays above

CCCCCCC1CCC(=O)O1 (centres undefined)
not listed: [9]
inactive: all other assays above

O=C(O)CNC(=O)c1ccccc1
not listed: [3]
inactive: all other assays above
